Assay results published in PubChem BioAssay AID1159580 (chemical genetic matrix, 2015).
Where “and” joins values, the source holds several entries; their conditions need not be identical. Identical values can stand only once. The whole screen tested about 5,500 compounds, of which about 2,000 (36%) were called active. Inconclusive results (about 18%) are left out. No stated cut-off is given here; in the data, active means normalized growth mostly below about 0.91 (no sharp cut-off); inconclusive means no clear call, values can overlap the other calls; inactive means mostly above about 0.92. Some of the results follow.

Assay: chemical genetic growth profiling, strain panel (AID 1159580);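 further: tested at 20 µM; growth read once vehicle control cultures reached saturation at 30 °C; 1 = growth at the plate median or of vehicle wells; lower values mean less growth of the strain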
Details: S. cerevisiae deletion strains, growth OD

Measured: normalized growth

CCC[C@@H]1C[C@@H](C(=O)N[C@H]([C@H]2O[C@H](SC)[C@H](O)[C@@H](O)[C@H]2O)[C@H](C)O)N(C)C1
inactive: locus YAL021C, strain ccr4, hits give low values 0.981 | locus YAL026C, strain drs2, hits give low values 0.99 | locus YAL030W, strain snc1, hits give low values 0.984 | locus YBL061C, strain skt5, hits give low values 0.981 | locus YBR009C, strain hhf1, hits give low values 1.01 | locus YBR021W, strain FUR4, hits give low values 1.01 | locus YBR023C, strain chs3, hits give low values 0.977 | locus YBR171W, strain sec66, hits give low values 0.962 | locus YBR229C, strain ROT2, hits give low values 0.991 | locus YBR231C, strain swc5, hits give low values 0.981 | locus YBR279W, strain paf1, hits give low values 0.985 | locus YCL011C, strain gbp2, hits give low values 0.997 | locus YCL016C, strain dcc1, hits give low values 1.03 | locus YCL029C, strain bik1, hits give low values 0.996 | locus YCL061C, strain MRC1, hits give low values 0.969 | locus YCL069W, strain vba3, hits give low values 0.971 | locus YCR088W, strain abp1, hits give low values 0.973 | locus YDL005C, strain med2, hits give low values 0.979 | locus YDL035C, strain GPR1, hits give low values 1.02 | locus YDL040C, strain nat1, hits give low values 0.975 | locus YDL074C, strain BRE1, hits give low values 1.03 | locus YDL101C, strain DUN1, hits give low values 0.983 | locus YDL134C, strain PPH21, hits give low values 1 | locus YDL185W, strain tfp1, hits give low values 0.979 | locus YDL192W, strain arf1, hits give low values 0.98 | locus YDR001C, strain nth1, hits give low values 0.958 | locus YDR069C, strain doa4, hits give low values 0.965 | locus YDR101C, strain arx1, hits give low values 1.01 | locus YDR137W, strain rgp1, hits give low values 0.983 | locus YDR150W, strain NUM1, hits give low values 1 | locus YDR159W, strain sac3, hits give low values 1.01 | locus YDR162C, strain NBP2, hits give low values 1.01 | locus YDR195W, strain ref2 0.922 | locus YDR297W, strain sur2, hits give low values 0.975 | locus YDR318W, strain mcm21, hits give low values 0.989 | locus YDR334W, strain swr1, hits give low values 0.929 | locus YDR335W, strain msn5, hits give low values 0.974 | locus YDR388W, hits give low values 0.992 | locus YDR392W, strain spt3, hits give low values 1.04 | locus YDR502C, strain sam2, hits give low values 0.991 | locus YEL003W, strain gim4, hits give low values 0.952 | locus YEL037C, strain rad23, hits give low values 0.983 | locus YEL061C, strain CIN8 (second series), hits give low values 0.962 | locus YEL061C, strain CIN8, hits give low values 1.01 | locus YER015W, strain faa2, hits give low values 1.01 | locus YER016W, strain bim1, hits give low values 0.987 | locus YER110C, hits give low values 0.983 | locus YER111C, strain swi4, hits give low values 0.98 | locus YER155C, strain BEM2 (second series), hits give low values 0.986 | locus YER155C, strain BEM2, hits give low values 0.975 | locus YER167W, strain BCK2, hits give low values 1.02 | locus YFR010W, strain ubp6, hits give low values 0.974 | locus YGL078C, strain dbp3, hits give low values 0.981 | locus YGL086W, strain mad1, hits give low values 1 | locus YGL167C, strain pmr1, hits give low values 0.959 | locus YGL173C, strain kem1, hits give low values 0.973 | locus YGL227W, strain vid30, hits give low values 0.978 | locus YGL240W, strain doc1, hits give low values 0.958 | locus YGL248W, strain PDE1, hits give low values 0.986 | locus YGL253W, strain hxk2, hits give low values 0.992 | locus YGR078C, strain PAC10, hits give low values 0.993 | locus YGR135W, strain pre9, hits give low values 0.955 | locus YGR252W, strain gcn5, hits give low values 0.943 | locus YHR013C, strain ard1, hits give low values 0.993 | locus YHR027C, strain rpn1, hits give low values 0.981 | locus YHR030C, strain SLT2, hits give low values 1.01 | locus YHR079C, strain IRE1 (second series), hits give low values 0.998 | locus YHR079C, strain IRE1, hits give low values 1.03 | locus YHR094C, strain hxt1, hits give low values 0.998 | locus YHR129C, strain ARP1, hits give low values 0.981 | locus YHR142W, strain chs7, hits give low values 0.995 | locus YHR200W, strain rpn10, hits give low values 0.993 | locus YIL066C, strain RNR3, hits give low values 0.991 | locus YIL073C, strain SPO22, hits give low values 1 | locus YIL125W, strain kgd1, hits give low values 0.985 | locus YIR030C, strain dcg1, hits give low values 0.99 | locus YJL092W, strain hpr5, hits give low values 0.977 | locus YJL095W, strain BCK1 (second series), hits give low values 0.978 | locus YJL095W, strain BCK1, hits give low values 0.98 and 1.02 | locus YJL115W, strain asf1, hits give low values 0.977 | locus YJL129C, strain trk1, hits give low values 0.984 | locus YJL134W, strain LCB3, hits give low values 0.998 | locus YJL154C, strain vps35, hits give low values 0.969 | locus YJL164C, strain tpk1, hits give low values 1.01 | locus YJL166W, strain qcr8, hits give low values 0.934 | locus YJL168C, strain set2, hits give low values 0.992 | locus YJL187C, strain SWE1 (second series), hits give low values 0.984 | locus YJR043C, strain POL32, hits give low values 1.01
